# IMPase Li cell = cell-permeable IMPase inhibitors with lithium potentiation; Potency, µM (titrated, usually from 59.4 µM), without a hit: top-dose activity, negative = IMPase inhibition, hits mostly inhibitors; 210,000 tested, 0.35% active; CHO-M1 cells, IP1 TR-FRET (IP-One), carbachol + lithium; AID 1457;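 also: IP1 builds up when IMPase is blocked and the TR-FRET signal falls; potency is read from the fitted curve at half-maximal effect; plate controls were basal vehicle for no effect and high inhibitor control for full effect; nearly all actives have a fitted effect of over 50% in size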
#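 Readout is a homogeneous TR-FRET IP1 immunoassay (Ex 320, Em 665 and 620), where raised cytosolic IP1 lowers signal. Cells were CHO-M1 treated 30 min at 37C with test compounds plus a little lithium; AC50 values came from Hill-equation fitting.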
# PNC inhibitor = inhibitors of perinucleolar compartment assembly. 140,000 tested, 3.1% active. activity change (PNC), negative = inhibition, % at 10 µM. PC3M PTB-GFP, PNC prevalence imaging, 16 h; active compounds read low;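 active = readout at or below -70, meaning at least 70% loss of cells showing the perinucleolar compartment, a nuclear body marking cancer cells; inconclusive = readout between -30 and a set limit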;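 also: plate controls were DMSO wells for no effect and camptothecin positive control wells for full effect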
#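 Read-out is percentage of cells bearing a perinucleolar compartment, from automated 20x imaging of fixed, Hoechst-stained PC3M PTB-GFP cells. Cells were seeded 4 h, then exposed 16 h to compound (23 nl of library stock) in duplicate plates.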
# HPGD inh = inhibitors of human 15-hydroxyprostaglandin dehydrogenase (HPGD) | P15428 | purified HPGD, NADH fluorescence kinetic, PGE2 substrate | Potency, µM, inactives show top-dose activity change, negative = inhibition, usual class: inhibitors | 150,000 tested, 4.3% active | AID 894; active = well fitted inhibition curve with a large enough effect, not every such curve was filed as active; inconclusive = small, poorly fitted or top-dose-only effect, or another doubt; inactive = no such curve, though single readings can be large or run the other way; also: potency is read from the fitted curve at half-maximal effect
# Target sequence (P15428 whole entry, looked up): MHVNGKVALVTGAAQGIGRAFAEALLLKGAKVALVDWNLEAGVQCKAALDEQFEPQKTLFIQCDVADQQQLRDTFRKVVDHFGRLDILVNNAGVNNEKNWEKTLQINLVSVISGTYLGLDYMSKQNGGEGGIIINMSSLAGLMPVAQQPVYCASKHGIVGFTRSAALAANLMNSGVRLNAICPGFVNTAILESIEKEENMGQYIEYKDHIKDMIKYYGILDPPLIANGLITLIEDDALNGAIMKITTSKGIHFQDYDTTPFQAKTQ
#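 NADH formation kinetics: reaction with 30 uM PGE2 and 1 mM NAD+ (final), 20 nM enzyme, Tris-HCl pH 8 with Tween 20, after 15 min compound preincubation at room temperature. Fluorescence change, last versus first of five reads.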
# IMPase cell inh = membrane-permeable compound that blocks inositol monophosphatase | P97697 | inhibition (IP1 accumulation), % at 46.1 µM | 120,000 tested, under 10 active | CHO-M1 cells, IP1 accumulation, HTRF TR-FRET ratio | AID 901; active = well fitted curve in the direction sought with a large enough effect in the signal ratio, not every such curve was filed as active; inconclusive = small, poorly fitted or top-dose-only effect, or a change in a side signal; inactive = no such curve, though single readings can be large or run the other way; the % refers to the signal ratio;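 also: cells stimulated with carbachol in lithium chloride buffer; plate controls were DMSO basal wells for no effect and reference inhibitor wells for full effect; higher means more IMPase inhibition seen as more IP1 and lower FRET ratio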
# Target sequence (P97697 whole entry, looked up): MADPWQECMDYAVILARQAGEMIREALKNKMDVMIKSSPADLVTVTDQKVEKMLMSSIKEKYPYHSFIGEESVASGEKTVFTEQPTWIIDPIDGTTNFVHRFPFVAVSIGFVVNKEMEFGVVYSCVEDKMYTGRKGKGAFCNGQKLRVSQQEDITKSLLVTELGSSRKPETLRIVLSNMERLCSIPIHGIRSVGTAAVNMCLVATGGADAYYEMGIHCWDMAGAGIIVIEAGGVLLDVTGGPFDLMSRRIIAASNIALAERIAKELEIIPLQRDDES
#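 Seeded CHO-M1 cells were dosed with compound at up to 46 uM, stimulated with carbachol for 30 min, then lysed in IP-One detection reagents. Higher IP1 lowers the TR-FRET signal.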
# 12-hLO inh = inhibitors of human 12-lipoxygenase (ALOX12). Potency, µM (top dose mostly 57.1 µM), for the others: at the top dose activity change, negative = inhibition, usual class: inhibitors. 150,000 tested, 0.12% active. P18054. purified 12-hLO, xylenol orange hydroperoxide absorbance; also: potency is read from the fitted curve at half-maximal effect; nearly all actives have a fitted effect of over 55% in size
#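 Purified human 12hLO (150 nM final) was preincubated with compounds for 15 min at room temperature in 25 mM Hepes pH 7.0, 0.01% Triton X-100, then reacted with 40 uM arachidonic acid for 30 min. Hydroperoxide was detected with ferrous iron/xylenol orange.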
# ALDH1A1 inh = blocks purified human ALDH1A1 activity; Potency, µM (titrated, usually from 75.3 µM), for the others: top-dose activity, negative = inhibition, usual class: inhibitors; P00352; 220,000 tested, 7.3% active; Purified ALDH1A1, NADH fluorescence, propionaldehyde substrate; active = well fitted inhibition curve with a large enough effect, not every such curve was filed as active; inconclusive = small, poorly fitted or top-dose-only effect, or another doubt; inactive = no such curve, though single readings can be large or run the other way;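 also: potency is read from the fitted curve at half-maximal effect; plate controls were no enzyme wells and a reference inhibitor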
# Numbers without * were called inactive; ? = inconclusive; . = not tested or not shown; [ ] = dose if it differs, or a comment. This is a sample that favours compounds with a hit; in the whole collection about 11% have one here. Unless noted, calls follow the shape of the dose curve; as a rule, active = well fitted curve in the direction sought with a large enough effect; inconclusive = small, poorly fitted or top-dose-only effect, or another doubt; inactive = no such curve, though single readings can be large; an effect the other way counts as inactive or inconclusive. Unless noted, % is scaled to controls: 0 for no effect and ±100 for the full control effect.
SMILES,IMPase Li cell,PNC inhibitor,HPGD inh,IMPase cell inh,12-hLO inh,ALDH1A1 inh
COCCn1c(=O)[nH]c(=O)c2c1nc(-c1ccc(-c3ccc(Cl)cc3[N+](=O)[O-])o1)n2Cc1ccccc1,10.7%,?,?,.,-4.8%,?
CCC(CC)c1nnc(NC(=O)Cc2ccccc2[N+](=O)[O-])s1,7.0%,.,.,.,.,20µM*
CN(C)c1cccc(O)c1,-3.5%,.,-8.4%,.,-0.9%,8.91µM*
O=C(Nc1ncc(C(F)(F)F)cc1Cl)c1ccc(S(=O)(=O)N2CCOCC2)cc1,1.2%,.,.,.,.,-0.9%
COC(=O)c1cn(Cc2cccc(C)c2)nn1,-2.7%,-9.1,-7.8%,.,-3.3%,10.4%
Cc1ccc(S(=O)(=O)Nc2cc(C)c(O)c(S(=O)(=O)c3ccc(C)cc3)c2)cc1,10.9%[38.3 µM],-3.6,-10.6%,-3.2,-3.9%,0.631µM*
CC(C)CN1C(=O)C(=Nc2cccnc2)c2ccccc21,-5.9%,.,.,.,.,1µM*
COc1ccnc(CSC(N)=Nc2ccccc2C(F)(F)F)c1,29.1%,9.8,-16.6%,.,2.5%,-2.9%
O=C(C1CCCN(S(=O)(=O)c2cnc[nH]2)C1)N1CC(=O)N(CCc2ccccc2)C(=O)C1 (stereo not given),8.2%,-119.3*,1.5%,4.4,1.2%,-12.7%
COc1ccc(/C=C2\CCCC(C(=O)C(F)(F)F)=C2O)cc1OC,-9.3%,.,.,.,.,0.126µM*
CCc1ccc(C(=O)COC(=O)C(Cc2c[nH]c3ccccc23)NC(=O)c2ccc(Br)cc2)cc1 (stereo not given),.,.,.,-6.8,.,.
O=C1OC(O)C(C(Cl)Cl)=C1Cl (stereo not given),2.3%,.,-8.4%,.,0.2%,20µM*
COc1ccc(CCCc2nnc(SCC(=O)Nc3cccc(F)c3C)o2)cc1,.,.,.,31.8,.,.
Cc1cc(NC(=O)CSc2nnc(NC(=O)C3CC(=O)N(c4ccccc4C)C3)s2)no1 (stereo not given),?,?,-21.3%,.,-2.2%,20µM*
Cc1ccc(N2C(=O)CC(SCC(=O)Nc3ccc(S(N)(=O)=O)cc3)C2=O)cc1 (stereo not given),-4.6%,.,.,.,.,14.1µM*
COC(=O)c1ccc(C(NC(=O)OCc2ccccc2)/C(I)=C/[C@@H](C)C(=O)NCc2ccc(C)o2)cc1 (stereo not given in full),7.3%,.,-27.1%,.,-4.8%,28.2µM*
COc1cccc(CNC(=O)CCC2CCCN(C(=O)c3cccc4c(C)c(C)[nH]c34)C2)c1 (stereo not given),.,.,.,.,.,28.2µM*
COc1ccc(Br)c(C(=O)Nc2ccc(F)cc2)c1,.,.,.,.,.,3.1%
COc1ccc(-c2cc3nc(-c4ccc(C)cc4)cc(C(F)(F)F)n3n2)cc1,.,.,.,-1.1,.,.
COc1cc(OC)cc(-c2nc3n(n2)C(c2ccccc2F)C(C(=O)Nc2cccnc2)=C(C)N3)c1 (stereo not given),.,.,.,5.9,.,.
CC(C)(C)OC(=O)N/N=C/c1c[nH]c2ccccc12,-3.0%,-109.0*,-10.6%,.,-1.3%,7.6%
O=c1[nH]c2cc3c(cc2cc1CN(Cc1nnnn1C1CCCC1)C1CCCC1)OCCO3,32.6%[38.3 µM],-18.3,-4.6%,0.4,0.5%,?
CCOC(=O)c1cc(-c2ccc(OC(F)F)cc2)nc2c1c(=O)[nH]c(=O)n2C,?,-84.0*,?,.,16.9%,-3.0%
Cc1noc(C)c1-c1ccc2ncnc(Nc3ccc(F)cc3)c2c1,-10.6%,.,.,.,.,-14.7%
O=c1c2ccccc2n2c(-c3ccc(F)cc3)nnc2n1Cc1ccccc1,-20.0%,-101.6*,-9.0%,.,0.9%,?
SMILES,IMPase Li cell,PNC inhibitor,HPGD inh,IMPase cell inh,12-hLO inh,ALDH1A1 inh
Cc1nc2cncnc2n(Cc2ccccc2)c1=O,-0.1%,.,.,.,.,13.6%
CC1CCN(C(=S)Nc2ccc(F)cc2)CC1,4.6%,57.1,-5.2%,.,-0.9%,-0.3%
O=C(NC1CCCc2ccccc21)C1CCN(S(=O)(=O)c2cccc3nonc23)CC1 (stereo not given),-5.4%[38.3 µM],23.8,-2.0%,6.7,4.8%,31.6µM*
COc1cccc(C2C(C#N)=C(N)SC(c3ccccc3)C2[N+](=O)[O-])c1 (stereo not given),21.3%,.,.,.,.,5.62µM*
CCOc1ccc(-c2[nH]nc3c2C(c2ccc(O)cc2)C(C#N)=C(N)O3)cc1 (stereo not given),51.2%[38.3 µM],?,-29.0%,3.9,?,17.8µM*
Clc1ccc2c(c1)N(CCCN1CCCC13CCCCC3)c1ccccc1S2,8.2%,.,-6.5%,.,-3.6%[11.4 µM],5.5%[13.5 µM]
CCOc1cccc(SCc2noc(C(=O)NCCOC)c2C(=O)O)c1,-10.4%[38.3 µM],13.4,-42.1%,1.3,-8.4%,?
O=C(O)c1ccccc1CSC1=NCCS1,-1.5%,.,.,.,.,20µM*
CCC1SC(N)=NC1=O (stereo not given),18.6%[38.3 µM],-89.6*,-11.1%,8.2,1.1%,11.0%
COc1cc(/C=N/n2c(-c3cc(C)[nH]n3)n[nH]c2=S)cc(OC)c1O,.,.,.,.,.,-10.0%
CCCC(=O)NC(=S)Nc1ccc(N2CCN(C(=O)c3cccs3)CC2)cc1,23.0%,.,.,.,.,?
CN1CCN(C(=O)c2c(NC(=O)c3ccco3)sc3c2CCC(C(C)(C)C)C3)CC1 (stereo not given),?,5.0,-18.9%,?,-11.1%,12.6µM*
Cc1[nH][nH]c(=O)c1C(c1ccc(-c2ccccc2C(=O)O)o1)c1c(C)[nH][nH]c1=O,4.3%,.,.,.,.,5.01µM*
Cc1cc([N+](=O)[O-])ccc1NCc1ccccc1[N+](=O)[O-],7.6%,.,.,.,.,17.8µM*
CCOC(=O)Cc1csc(NC(=S)NC(=O)c2ccc(C)cc2)n1,.,-3.7,.,0.8,4.1%,39.8µM*
CC(=O)Nc1ccc(S(=O)(=O)Nc2nc3ccccc3nc2N2CCCCCC2)cc1,-6.2%[38.3 µM],-27.6,-11.2%,2.3,-11.3%,7.08µM*
[ClH+][Cu][ClH+].[Cu].[OH2+]c1ccc2ccccc2c1CN1CCCCC1.[OH2+]c1ccc2ccccc2c1CN1CCCCC1,-11.1%,.,-12.6%,.,.,1.78µM*
O=C(O)C1CC=CCC1C(=O)Nc1ccc(F)c(F)c1 (stereo not given),23.9%[38.3 µM],-18.7,-4.5%,9.4,-1.8%,-3.4%
Nc1c(NCc2ccccc2)c2ccccc2oc1=O,13.4%[38.3 µM],8.4,?,7.2,-23.3%,22.4µM*
Fc1ccc(CNc2nc3ccc(Cl)cc3n3nnnc23)cc1,.,.,.,1.3,.,.

# Compound activity (PubChem BioAssay)
